Drawing on PubChem BioAssay AID1626 (SRMLSC, 2009), this text covers inhibition for 63 compounds.

Hit rate of the full screen: of about 220,000 compounds, about 2,000 (0.91%) were called active. About 2% were inconclusive and are not listed. Rule as the data show it: inconclusive = inhibition above about 80% without an active follow-up result; inactive = below that; test concentration not stated here. Only a sample is shown. Potency and affinity values are given separately.

By inhibition is commonly meant the relative decrease from the control value, in per cent.

The nature of the test: M. tuberculosis H37Rv growth inhibitors, H37Rv strain (AID 1626).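 Also: bacteria incubated seven days before Alamar blue readout; 0% = bacteria only wells and 100% = bacteria with antibiotic wells.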 The following applies: active compounds read high, concentration not given here.
`CCCCc1n[nH]c(=S)n1Cc1ccccc1`: the inhibition was -1.46% (inactive).

In the case of `COc1cccc2[nH]c3c(N4CCC5(CC4)OCCO5)ncnc3c12`, the inhibition was 1.2% (inactive).

With `CC1(C)C=Cc2c(ccc3c2OC[C@@H](c2ccc(O)cc2O)C3)O1`, the inhibition is 1.16% (inactive).

As to `CC(C)=CCc1cc([C@@H]2COc3c(ccc4c3C=CC(C)(C)O4)C2)c(O)cc1O`, the inhibition is 8.4% (inactive).

In the case of `COc1ccc2nc(NC(=O)c3cc(S(=O)(=O)N4CCOCC4)ccc3C)sc2c1`, the inhibition was 14.6% (inactive).

In the case of `O=C(c1cn(-c2ccccc2)nc1-c1ccccc1)N1CCOCC1`, the inhibition was -8.16% (inactive).

Turning to `COc1ccccc1/C=N/NC(=S)NCc1ccco1`, the inhibition was -0.41% (inactive).

On to `CCOC(=O)c1ccc2[nH]c3c(c2c1)CCCC3C(=O)OCC` (stereo not drawn), for which the inhibition was -4.38% (inactive).

For `CCOC(=O)C1CCCc2c1[nH]c1c(C(=O)O)cccc21` (stereo not drawn), the inhibition is -6.94% (inactive).

`CCOc1ccc(S(=O)(=O)N/N=C2/CC(c3ccccc3)Oc3ccccc32)cc1` (stereo not drawn): the inhibition is -11.9% (inactive).

In the case of `COC(=O)C1C(c2ccccc2)C=CC(c2ccccc2)C1C(=O)O` (stereo not drawn), the inhibition was 1.24% (inactive).

On to `O=C1C(Nc2ccccc2)=C(N2CCCCC2)C(=O)c2ccccc21`, for which the inhibition was -1.08% (inactive).

Turning to `O=C1C(Nc2ccccc2)=C(NS(=O)(=O)c2ccccc2)C(=O)c2ccccc21`, the inhibition is 8.84% (inactive).

With `O=C1C=C(Nc2ccccc2C(=O)O)c2ccccc2C1=O`, the inhibition is 1.72% (inactive).

Consider `COC1=C(Nc2ccc(C)cc2)C(=O)c2ccccc2C1=O`, for which the inhibition is 12.8% (inactive).

On to `CCCCNC1=CC(=O)C(=O)c2ccccc21`, for which the inhibition was 1.34% (inactive).

In the case of `O=C1C(Cl)=C(Nc2ccccc2)C(=O)c2ccccc21`, the inhibition is -1.42% (inactive).

Take `Cc1ccc(NC2=C(Cl)C(=O)c3ccccc3C2=O)cc1`: the inhibition was -1.97% (inactive).

Turning to `O=C1C=C(Nc2ccc(O)cc2)C(=O)c2ccccc21`, the inhibition is 5.07% (inactive).

Consider `O=C(c1cc(-c2ccc(Cl)cc2)n(-c2ccc(Cl)c(Cl)c2)n1)N1CCOCC1`, for which the inhibition is -1.31% (inactive).

For `Cc1ccc(OCC(=O)Nc2cccc3nsnc23)c(C)c1`, the inhibition was 7.75% (inactive).

As for `COCOc1ccc(C=O)cc1OCOC`, the inhibition is -3.9% (inactive).

Regarding `COc1cc(Cl)c(C)cc1NC(=O)c1ccc(S(C)(=O)=O)cc1`, the inhibition was 3.38% (inactive).

`CCOc1cc(C=O)ccc1OS(=O)(=O)c1ccc(NC(C)=O)cc1`: the inhibition was 5.36% (inactive).

With `COc1ccc(CN2C(=O)c3oc4ccccc4c(=O)c3C2c2ccc(O)c(OC)c2)cc1` (stereo not drawn), the inhibition is -7.03% (inactive).

Consider `Cc1onc(-c2cccc(Cl)c2Cl)c1C(=O)O/N=C(\N)c1ccc([N+](=O)[O-])o1`, for which the inhibition is 67% (inactive).

As for `O=c1nc(NCc2ccco2)sc2ncccc12`, the inhibition is -7.68% (inactive).

Take `O=C1c2ccc(Oc3ccc4c(c3)C(=O)N(CCCCO)C4=O)cc2C(=O)N1CCCCO`: the inhibition is -9.34% (inactive).

Turning to `Cc1ccc2c(c1)C(=O)N(CCCCO)C2=O`, the inhibition is -0.27% (inactive).

For the compound `COCCNC(=O)c1ccc2c3n(nc2c1)-c1ccc(Cl)cc1CO3`, the inhibition is -12.9% (inactive).

Consider `CCOC(=O)c1sc(NC(=O)CCN2CCC(C)CC2)c(C(=O)OCC)c1C`, for which the inhibition was 5.65% (inactive).

With `O=C(COc1ncnc2ccccc12)c1ccc2c(c1)OCCO2`, the inhibition was -5.58% (inactive).

Consider `O=C(O)C1CC=CCC1C(=O)Nc1ccccc1` (stereo not drawn), for which the inhibition is -3.59% (inactive).

With `O=C(O)[C@H]1CCCC[C@H]1C(=O)Nc1ccc(Nc2ccccc2)cc1`, the inhibition is 3.28% (inactive).

As for `CCCc1cc(=O)n2[nH]c(NCc3ccc(OC)c(OC)c3)nc2n1`, the inhibition was 3.17% (inactive).

As to `Cc1ccc(C)c(NC(=O)C(Sc2ncnc3ccccc23)c2ccccc2)c1` (stereo not drawn), the inhibition is -1.19% (inactive).

Turning to `CC(NC(N)=O)C(=O)Nc1ccc(Cl)c(S(=O)(=O)Nc2ccc(Cl)cc2)c1` (stereo not drawn), the inhibition is 0.16% (inactive).

As for `CCOc1ccc(NS(=O)(=O)c2cc(NC(=O)c3ccc(C)cc3)ccc2Cl)cc1`, the inhibition is 11.8% (inactive).

On to `COc1ccc(NC(=O)c2cccc(OC(F)F)c2)cc1Cl`, for which the inhibition was 0.2% (inactive).

`O=C(Nc1ccc(OC(F)F)c(Cl)c1)c1cccc(OC(F)F)c1`: the inhibition was 10.2% (inactive).

Consider `CCOC(=O)c1cc(NC(=O)NCc2ccco2)c(C)nc1C`, for which the inhibition was -7.42% (inactive).

Regarding `O=c1cc(N2CCCCC2)c2ccccc2o1`, the inhibition is -1.79% (inactive).

With `CCOc1cc(CN2CCN(c3cccc(C(F)(F)F)c3)CC2)ccc1O`, the inhibition is -11.9% (inactive).

Regarding `CCC/C=N/NC(=O)c1cccc(Br)c1`, the inhibition is 7.16% (inactive).

For the compound `Cc1ccccc1-c1nsc(SCC(=O)Nc2ccc3c(c2)OCO3)n1`, the inhibition was 16.3% (inactive).

With `O=C(CSc1nc(-c2ccccc2Cl)ns1)Nc1ccc2c(c1)OCO2`, the inhibition was 98.8% (inactive).

For `COc1ccc(-c2nsc(SCC(=O)NCc3ccc4c(c3)OCO4)n2)cc1`, the inhibition was 6.74% (inactive).

Take `Cc1ccc(-c2nsc(SCC(=O)NCc3ccc4c(c3)OCO4)n2)cc1`: the inhibition is 13.2% (inactive).

`Cc1ccc(NC(=O)C2CCCN(C(=O)c3ccc(Cl)cc3)C2)cc1C` (stereo not drawn): the inhibition is 2.5% (inactive).

As for `CC1=NN(C(=O)c2ccco2)C(O)(c2ccccc2)C1` (stereo not drawn), the inhibition is -2.5% (inactive).

Take `CC(=O)c1cccc(N(CC(=O)N2CCCCC2)S(C)(=O)=O)c1`: the inhibition is 1.7% (inactive).

Regarding `CCOc1cc(NC(=S)NCC2CCCO2)c(OCC)cc1NC(=O)c1ccc(F)cc1` (stereo not drawn), the inhibition is 1.9% (inactive).

As for `COc1ccc(-c2[nH]ncc2CNCCn2cccn2)c(F)c1`, the inhibition was -7% (inactive).

As for `COc1ccccc1OCC(O)CNCc1ccc2c(c1)OCO2` (stereo not drawn), the inhibition is -7.62% (inactive).

On to `Cc1[nH]n(-c2ccccc2)c(=O)c1C=NCCc1ccccc1`, for which the inhibition is 0.59% (inactive).

Turning to `CCCCN=Cc1c(C)[nH]n(-c2ccccc2)c1=S`, the inhibition is -2.18% (inactive).

Turning to `CS/C(=C\[N+](=O)[O-])Nc1ccc(F)cc1`, the inhibition was 3.42% (inactive).

In the case of `O=C(CN1CCCc2ccccc21)NC(=O)NC1CCCCC1`, the inhibition is 6.06% (inactive).

With `O=C(NC(Nc1nc2ccc([N+](=O)[O-])cc2s1)(C(F)(F)F)C(F)(F)F)c1cccnc1`, the inhibition was 5.87% (inactive).

Consider `O=C(NC(Nc1nc2ccccc2s1)(C(F)(F)F)C(F)(F)F)c1ccccc1`, for which the inhibition was -8.04% (inactive).

Consider `Cc1cc2nnc(SCC(=O)NCc3cccs3)n2c(N)n1`, for which the inhibition was -5.08% (inactive).

Regarding `COc1ccc(-c2nn(-c3ccccc3)cc2/C=N/n2cnnc2)cc1OC`, the inhibition was -15.3% (inactive).

On to `COc1ccc(-c2nn(-c3ccccc3)cc2/C=N/NC(N)=S)cc1OC`, for which the inhibition was 2.96% (inactive).
